In PubChem BioAssay (EPA / NIEHS):
Several values for one entry are separate records, joined by “and”; a condition that tells them apart may be missing. Identical values can stand only once. Records with an inconclusive call do not appear. Where a structure was tested more than once in an assay, its records may differ in their call. Activity calls are given as the source filed them. Rule for the calls, unless noted: active = hit-call score of the fitted dose curve at least 0.9, where 1 is the maximum; inconclusive = response in the unintended direction; inactive = score below 0.9.

Assays:
[1] = biological target: Estrogen receptor beta (Homo sapiens) (UniProt Q92731); assay: OT_ER_ERbERb_1440: Odyssey Thera (OT) 24-hour HEK293T Protein-Complementation Assay for Estrogen Receptor-beta/-beta Homodimer (AID 2283380);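 note: fluorescence gain from ER beta LBD homodimer complementation read by laser scanning cytometry; scored as signal increase over DMSO baseline for both agonists and antagonists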
Estrogen receptor beta (Homo sapiens), sequence (Q92731 whole entry, looked up, the tested form may be a part): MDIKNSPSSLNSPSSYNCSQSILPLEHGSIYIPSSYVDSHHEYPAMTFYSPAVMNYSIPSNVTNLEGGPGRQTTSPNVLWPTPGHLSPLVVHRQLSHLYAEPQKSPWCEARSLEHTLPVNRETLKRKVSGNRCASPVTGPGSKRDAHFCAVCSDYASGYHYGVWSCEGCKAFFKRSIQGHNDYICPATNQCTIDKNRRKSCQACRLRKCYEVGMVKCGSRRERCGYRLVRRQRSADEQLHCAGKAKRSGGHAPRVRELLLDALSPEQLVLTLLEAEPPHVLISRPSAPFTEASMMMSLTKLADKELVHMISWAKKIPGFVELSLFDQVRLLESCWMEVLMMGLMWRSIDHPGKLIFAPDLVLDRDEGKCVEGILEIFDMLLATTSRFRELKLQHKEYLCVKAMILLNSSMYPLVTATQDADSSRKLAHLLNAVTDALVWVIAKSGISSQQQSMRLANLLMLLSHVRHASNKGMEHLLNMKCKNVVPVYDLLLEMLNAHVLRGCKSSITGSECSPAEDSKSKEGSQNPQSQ
Summary of the method: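 Fluorescence increase, nuclear for agonists or whole-cell for antagonists, relative to DMSO vehicle, quantified by laser scanning cytometer after fixation and Draq5 staining. Readout from 24 h treatment of HEK293T cells carrying complementation-paired ER beta LBD (aa 310-547).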

[2] = biological target: Estrogen receptor (Homo sapiens) (UniProt P03372); assay: OT_ERa_GFPERaERE_0480: Odyssey Thera (OT) 8-hour HeLa Transcription Induction Assay for Estrogen Receptor (AID 2283381; active = hit-call score of the fitted dose curve at least 0.9, where 1 is the maximum; inactive = score below 0.9)
Estrogen receptor (Homo sapiens), sequence (P03372 whole entry, looked up): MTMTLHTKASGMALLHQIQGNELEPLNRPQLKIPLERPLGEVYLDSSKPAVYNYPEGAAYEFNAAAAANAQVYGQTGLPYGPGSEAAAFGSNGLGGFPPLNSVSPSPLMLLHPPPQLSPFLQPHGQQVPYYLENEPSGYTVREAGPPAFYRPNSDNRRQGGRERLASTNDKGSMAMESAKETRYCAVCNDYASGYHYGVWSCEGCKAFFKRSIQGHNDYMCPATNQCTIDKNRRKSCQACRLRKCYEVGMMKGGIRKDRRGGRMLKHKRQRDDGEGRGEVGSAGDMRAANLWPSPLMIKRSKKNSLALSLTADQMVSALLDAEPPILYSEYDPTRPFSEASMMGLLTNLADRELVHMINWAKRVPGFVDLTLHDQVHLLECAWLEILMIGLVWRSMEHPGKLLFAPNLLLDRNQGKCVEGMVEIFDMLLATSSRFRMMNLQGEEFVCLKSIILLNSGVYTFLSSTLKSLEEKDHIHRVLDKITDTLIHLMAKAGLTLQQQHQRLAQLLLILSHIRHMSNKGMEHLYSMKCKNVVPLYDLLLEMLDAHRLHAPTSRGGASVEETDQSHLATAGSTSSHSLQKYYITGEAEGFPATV
Summary of the method: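 An 8 h HeLa transcription-induction format with a GFP reporter under ERE control, read by fluorescence microscopy; single endpoint fitted positively with DMSO as baseline.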

[3] = biological target: Estrogen receptor (Homo sapiens) (UniProt P03372); assay: OT_ERa_GFPERaERE_0120: Odyssey Thera (OT) 2-hour HeLa Transcription Induction Assay for Estrogen Receptor (AID 2283382)
Summary of the method: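 Two-hour compound treatment of HeLa cells preceded microscopy imaging of an inducible fluorescent reporter. Image-based quantification gave one endpoint, analysed for signal increase relative to DMSO controls.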

[4] = biological target: Retinoic acid receptor RXR-alpha (Homo sapiens) (UniProt P19793); assay: OT_NURR1_NURR1RXRa_0480: Odyssey Thera (OT) 8-hour HEK293T Protein Complementation Assay for Nurr1/retinoid X receptor (RXR) (AID 2283385)
Retinoic acid receptor RXR-alpha (Homo sapiens), sequence (P19793 whole entry, looked up, the tested form may be a part): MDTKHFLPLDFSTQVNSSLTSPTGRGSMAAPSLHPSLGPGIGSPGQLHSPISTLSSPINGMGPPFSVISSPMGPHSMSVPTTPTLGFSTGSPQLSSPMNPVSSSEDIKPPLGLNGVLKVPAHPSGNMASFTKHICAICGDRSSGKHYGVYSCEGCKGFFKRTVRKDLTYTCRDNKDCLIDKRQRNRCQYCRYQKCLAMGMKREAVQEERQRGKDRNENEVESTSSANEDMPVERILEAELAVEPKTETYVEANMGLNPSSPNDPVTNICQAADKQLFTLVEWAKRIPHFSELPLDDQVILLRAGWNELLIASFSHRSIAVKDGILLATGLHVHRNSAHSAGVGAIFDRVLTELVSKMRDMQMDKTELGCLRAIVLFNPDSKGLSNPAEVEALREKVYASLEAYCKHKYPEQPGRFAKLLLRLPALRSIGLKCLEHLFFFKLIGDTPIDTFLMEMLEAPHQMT
Summary of the method: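 Gain in fluorescent complementation signal over DMSO, measured 8 hours after chemical dosing of human kidney HEK293T cells, indicated enhanced Nurr1–RXRα association.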

[5] = biological target: Retinoic acid receptor RXR-alpha (Homo sapiens) (UniProt P19793); assay: OT_NURR1_NURR1RXRa_1440: Odyssey Thera (OT) 24-hour HEK293T Protein Complementation Assay for Nurr1/retinoid X receptor (RXR) (AID 2283386)
Summary of the method: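 Cell-based binding reporter: HEK293T cells, 24 h exposure, fluorescence-detected fragment complementation, DMSO as baseline.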

[6] = biological target: Peroxisome proliferator-activated receptor gamma (Homo sapiens) (UniProt P37231); assay: OT_PPARg_PPARgSRC1_0480: Odyssey Thera (OT) 8-hour Protein-Complementation Assay for Peroxisome Proliferator-activated Receptor Gamma / SRC-1 Co-activator (AID 2283387);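 note: nuclear to cytoplasmic split Venus YFP fluorescence ratio reporting PPARg SRC-1 interaction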
Peroxisome proliferator-activated receptor gamma (Homo sapiens), sequence (P37231 whole entry, looked up, the tested form may be a part): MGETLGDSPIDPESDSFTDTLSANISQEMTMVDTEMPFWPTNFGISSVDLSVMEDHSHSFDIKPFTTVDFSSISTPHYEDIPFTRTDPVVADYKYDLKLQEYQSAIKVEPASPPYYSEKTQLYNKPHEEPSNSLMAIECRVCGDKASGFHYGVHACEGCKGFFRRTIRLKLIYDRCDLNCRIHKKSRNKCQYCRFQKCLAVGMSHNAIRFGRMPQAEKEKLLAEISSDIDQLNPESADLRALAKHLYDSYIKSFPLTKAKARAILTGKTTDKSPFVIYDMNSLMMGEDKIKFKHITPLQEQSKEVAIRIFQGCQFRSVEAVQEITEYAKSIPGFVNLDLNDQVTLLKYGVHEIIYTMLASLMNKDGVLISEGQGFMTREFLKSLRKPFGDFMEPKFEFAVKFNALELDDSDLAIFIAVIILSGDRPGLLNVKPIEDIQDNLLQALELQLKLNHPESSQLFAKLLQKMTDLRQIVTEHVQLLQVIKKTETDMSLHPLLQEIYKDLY
Summary of the method: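 Read-out: 488 nm N/C fluorescence ratio from complemented Venus YFP fragments, ≥350 cells per image, gain-of-signal fitted against DMSO baseline. Fusions of PPARg/SRC-1 with IFP1/IFP2 expressed transiently in HEK293T; compounds applied 8 h.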

[7] = biological target: Peroxisome proliferator-activated receptor gamma (Homo sapiens) (UniProt P37231); assay: OT_PPARg_PPARgSRC1_1440: Odyssey Thera (OT) 24-hour Protein-Complementation Assay for Peroxisome Proliferator-activated Receptor Gamma/ SRC-1 Co-activator (AID 2283388);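 note: nuclear to cytoplasmic ratio of reconstituted Venus YFP fluorescence in fixed imaged cells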
Summary of the method: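 Protein-fragment complementation between PPARg and coactivator SRC-1 was measured by fluorescence imaging in transiently transfected HEK293T cells after 24 h treatment. Signal was quantified as N/C ratio in the 488 nm channel, with DMSO as negative control.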

[8] = read-out: Tumor necrosis factor receptor superfamily member 6 (Homo sapiens) (UniProt P25445); assay: LTEA_HepaRG_FAS: Life Technologies and Expression Analysis (LTEA) Assay for Fas cell surface death receptor (FAS) using HepaRG (AID 2283447; active = hit-call score of the fitted dose curve at least 0.9, where 1 is the maximum; inactive = score below 0.9); conditions: mRNA level, 48 h; actives raise or lower the signal
Summary of the method: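 FAS transcript level was measured by TaqMan qRT-PCR against three housekeeping genes after 48 h chemical exposure. Cells were HepaRG, 0.5% DMSO vehicle, with a top concentration of 100 uM and half-log dilutions over eight points, in duplicate.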

[9] = biological target: Bile acid receptor (Homo sapiens) (UniProt Q96RI1); assay: OT_FXR_FXRSRC1_1440: Odyssey Thera (OT) 24-hour HEK293T Protein-Complementation Assay for Farnesoid X receptor/SRC-1 Co-activator (AID 2283384)
Bile acid receptor (Homo sapiens), sequence (Q96RI1 whole entry, looked up): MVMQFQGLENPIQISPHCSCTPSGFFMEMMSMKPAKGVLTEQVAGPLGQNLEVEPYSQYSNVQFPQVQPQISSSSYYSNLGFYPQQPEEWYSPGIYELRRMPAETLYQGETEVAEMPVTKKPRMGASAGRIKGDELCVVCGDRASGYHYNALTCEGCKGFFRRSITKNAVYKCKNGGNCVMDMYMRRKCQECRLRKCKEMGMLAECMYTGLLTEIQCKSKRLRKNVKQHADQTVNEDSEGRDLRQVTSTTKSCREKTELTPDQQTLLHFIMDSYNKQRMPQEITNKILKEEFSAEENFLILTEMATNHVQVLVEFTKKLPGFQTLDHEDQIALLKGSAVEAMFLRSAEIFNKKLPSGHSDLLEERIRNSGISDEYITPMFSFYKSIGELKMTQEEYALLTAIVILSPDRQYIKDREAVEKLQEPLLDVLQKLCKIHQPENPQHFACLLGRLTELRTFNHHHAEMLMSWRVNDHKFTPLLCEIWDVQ
Summary of the method: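 Single endpoint, analysed for increased fluorescence against DMSO controls. HEK293T cells carrying FXR and SRC-1 linked to complementary reporter halves were exposed to chemicals for 24 h before reading.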

[10] = CEETOX_H295R_OHPREG: CeeTox H295R High-throughput Steroidogenesis Assay for OH-Pregnenolone (OHPREG) (AID 2283434; active = hit-call score of the fitted dose curve at least 0.9, where 1 is the maximum; inactive = score below 0.9); conditions: actives raise or lower the signal
Summary of the method: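 Secreted 17alpha-hydroxypregnenolone measured by HPLC-MS/MS after liquid-liquid extraction. Human adrenal H295R cells received 48 h forskolin (10 uM) stimulation before 48 h chemical exposure at 0.1% final DMSO; MTT viability in same wells; bidirectional fit against DMSO.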

[11] = CEETOX_H295R_OHPROG: CeeTox H295R High-throughput Steroidogenesis Assay for OH-Progesterone (OHPROG) (AID 2283435; active = hit-call score of the fitted dose curve at least 0.9, where 1 is the maximum; inactive = score below 0.9;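 for AC50: 17alpha-hydroxyprogesterone secreted into medium measured by HPLC-MS/MS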); conditions: actives raise or lower the signal
Summary of the method: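 Human adrenocortical H295R cells, passage 10 or lower, were treated with chemical for 48 h after forskolin priming, and hormone output in the medium was quantified by LC-MS/MS.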

[12] = CEETOX_H295R_ESTRADIOL: CeeTox H295R High-throughput Steroidogenesis Assay for Estradiol (AID 2283440; active = hit-call score of the fitted dose curve at least 0.9, where 1 is the maximum; inactive = score below 0.9;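 note: estradiol secreted into medium quantified by LC-MS/MS after dansyl derivatisation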); conditions: actives raise or lower the signal
Summary of the method: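 Estradiol secreted into the medium was measured by tandem mass spectrometry after liquid-liquid extraction and dansylation. Human H295R cells had been forskolin-primed (10 uM, 48 h) before a 48 h chemical exposure with 0.1% DMSO.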

[13] = CEETOX_H295R_ESTRONE: CeeTox H295R High-throughput Steroidogenesis Assay for Estrone (AID 2283441; active = hit-call score of the fitted dose curve at least 0.9, where 1 is the maximum; inactive = score below 0.9;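 note: estrone secreted into medium measured by LC-MS/MS after dansyl derivatization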); conditions: actives raise or lower the signal
Summary of the method: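 Forskolin-stimulated H295R cells are treated 48 h with chemical, and estrone in the medium is measured by LC-MS/MS. Activity is fitted in both directions relative to DMSO controls, with chemicals diluted until MTT viability reaches at least 70%.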

[14] = CEETOX_H295R_PROG: CeeTox H295R High-throughput Steroidogenesis Assay for Progesterone (PROG) (AID 2283442; active = hit-call score of the fitted dose curve at least 0.9, where 1 is the maximum; inactive = score below 0.9;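 for AC50: human H295R adrenal cells primed with 10 µM forskolin before dosing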); conditions: actives raise or lower the signal
Summary of the method: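 Steps: seed H295R cells and let them adhere overnight; prime 48 h with 10 uM forskolin; dose with compound in DMSO at 0.1% final for 48 h; extract medium steroids with MTBE; measure progesterone by LC-MS/MS. MTT viability was run in the same wells.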

[15] = CEETOX_H295R_11DCORT: CeeTox H295R High-throughput Steroidogenesis Assay for 11-Deoxycortisol (11DCORT) (AID 2283432; active = hit-call score of the fitted dose curve at least 0.9, where 1 is the maximum; inactive = score below 0.9;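 note: 11-deoxycortisol secreted into the medium measured by LC-MS/MS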); conditions: actives raise or lower the signal
Summary of the method: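 H295R cells; 10 uM forskolin prestim 48 h; compound in 0.1% DMSO 48 h; media extracted with MTBE; 11-deoxycortisol by LC-MS/MS, 7-point standard curve; gain/loss vs DMSO baseline; viability by MTT in same wells.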

[16] = CEETOX_H295R_ANDR: CeeTox H295R High-throughput Steroidogenesis Assay for Androstenedione (ANDR) (AID 2283436; active = hit-call score of the fitted dose curve at least 0.9, where 1 is the maximum; inactive = score below 0.9); conditions: actives raise or lower the signal
Summary of the method: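 Medium from 48 h chemical-treated H295R adrenal cells was extracted with MTBE and androstenedione measured by LC-MS/MS. Activity was fit in both directions relative to DMSO. Cytotoxic concentrations were re-tested after dilution until MTT viability reached ≥70%.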

[17] = CEETOX_H295R_CORTIC: CeeTox H295R High-throughput Steroidogenesis Assay for Corticosterone (CORTIC) (AID 2283437; active = hit-call score of the fitted dose curve at least 0.9, where 1 is the maximum; inactive = score below 0.9); conditions: actives raise or lower the signal
Summary of the method: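 Medium corticosterone was quantified by tandem mass spectrometry following 48 hours of chemical exposure (0.1% DMSO) in human H295R cells previously stimulated 48 hours with 10 uM forskolin. Viability checked by MTT; chemicals diluted and retested when viability fell below 70%.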

[18] = CEETOX_H295R_CORTISOL: CeeTox H295R High-throughput Steroidogenesis Assay for Cortisol (AID 2283438; active = hit-call score of the fitted dose curve at least 0.9, where 1 is the maximum; inactive = score below 0.9;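 note: cortisol secreted into medium quantified by LC-MS/MS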); conditions: actives raise or lower the signal
Summary of the method: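 Steroidogenesis in H295R, per modified OECD 456: 48 h forskolin (10 uM), then 48 h exposure, 0.1% DMSO. Cortisol by extraction and tandem MS; viability by MTT (570/650 nm); cytotoxic chemicals diluted and re-tested.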

[19] = CEETOX_H295R_DOC: CeeTox H295R High-throughput Steroidogenesis Assay for DOC (AID 2283439; active = hit-call score of the fitted dose curve at least 0.9, where 1 is the maximum; inactive = score below 0.9); conditions: actives raise or lower the signal
Summary of the method: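 H295R, fsk 10 uM ×48 h pre, cmpd ×48 h (0.1% DMSO). Media → MTBE extr. → LC-MS/MS, DOC. Bidirectional fit vs DMSO; MTT viability same wells, re-test diluted if <70%.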

Measured: AC50

c1ccc2c(c1)Cc1ccccc1-2
inactive: [1] | [2] | [3] | [4] | [5] | [6] | [7] | [8]

O=C1OC2(c3ccccc31)c1cc(Br)c(O)c(Br)c1Oc1c2cc(Br)c(O)c1Br
inactive: [1] | [2] | [3] | [9] | [4] | [5]
active: [6] 74 µM | [7] 73.1 µM

CC(C)(C)CC(C)(C)c1ccc(O)c(-n2nc3ccccc3n2)c1
active: [9] 34.5 µM | [4] 75.6 µM and 79 µM | [5] 30 µM and 84.7 µM
inactive: [1] | [2] | [3] | [6] | [7] | [8]

CCCCCCCCOC(=O)CCCCCCCCC(=O)OCCCCCCCC
inactive: [1] | [2] | [3] | [4] | [5] | [6] | [7] | [8]

CCCCCCCCCCCCN1CCCC1=O
active: [9] 11.2 µM | [4] 12.4 µM | [5] 11.7 µM
inactive: [1] | [2] | [3] | [6] | [7] | [8]

CC(=O)CC(C)(C)O
inactive: [1] | [2] | [3] | [9] | [5] | [6] | [7] | [8]

O=C(OCCOCCOC(=O)c1ccccc1)c1ccccc1
inactive: [2] | [3] | [9] | [4] | [6] | [7] | [8]

CC[C@H](c1ccc(O)cc1)[C@@H](CC)c1ccc(O)cc1
active: [9] 24.5 µM and 31.9 µM | [8] 89.3 µM
inactive: [9] | [4] | [5] | [6] | [7]

CCCCOCCO
inactive: [2] | [3] | [9] | [4] | [5] | [6] | [7] | [8]

CN1CCC[C@H]1c1cccnc1
inactive: [1] | [2] | [3] | [5] | [6] | [7] | [10] | [11] | [12] | [13] | [14] | [8]

Oc1cc2ccccc2c2ccccc12
active: [2] 28.9 µM
inactive: [1] | [3] | [4] | [6] | [7] | [8]

O=c1c(-c2ccc(O)cc2)coc2cc(O)ccc12
inactive: [4] | [5] | [6] | [7] | [12] | [13] | [8]
active: [9] 48.1 µM and 33.8 µM and 30.5 µM | [4] 50 µM | [5] 14.4 µM and 27 µM | [15] 9.01 µM | [10] 4.47 µM | [11] 26.5 µM | [16] 15.2 µM | [17] 1.22 µM | [18] 8.88 µM | [19] 3.19 µM | [14] 4.62 µM

CCCCCCCCCCCCCC[N+](C)(C)C
inactive: [2] | [6]
active: [3] 69.9 µM

CC(C)CCCCCCOC(=O)CCCCC(=O)OCCCCCCC(C)C
inactive: [2] | [3] | [4] | [5] | [6] | [7] | [8]

CCCOc1sc(C(=O)N2CCC(c3cc(CN)ccc3F)CC2)c(C)c1Br
inactive: [6] | [7] | [8]

c1ccc2cc3c(ccc4ccccc43)cc2c1
active: [3] 59.4 µM | [5] 79.7 µM | [11] 6.08 µM
inactive: [2] | [3] | [9] | [4] | [5] | [6] | [7] | [10] | [14] | [8]

CCC(C)(C)C1CCC(O)CC1 (stereo not given)
inactive: [2] | [3] | [4] | [5] | [6] | [7] | [8]
active: [2] 16.2 µM and 40.9 µM | [3] 27.5 µM and 24.4 µM

ClC1=C(Cl)C(Cl)(Cl)C(Cl)=C1Cl
inactive: [1] | [2] | [3] | [6] | [7] | [8]

Cc1cc(C)c(O)c(C)c1
inactive: [2] | [3] | [9] | [4] | [5] | [6] | [7] | [8]

CCOC(=O)CC(O)(CC(=O)OCC)C(=O)OCC
inactive: [1] | [2] | [3] | [5] | [6] | [7] | [8]
